The results in this text go back to paper PMC7862700, “An all-to-all approach to the identification of sequence-specific readers for epigenetic DNA modifications on cytosine”.

Holding throughout (experiment): DAPPL (digital affinity profiling via proximity ligation, sequencing); 10 mM Tris-HCl pH 7.5, 50 mM NaCl, 1 mM DTT, 4% glycerol, room temperature, 30 min; GST-TFs on glutathione beads, 16-mer random dsDNA library, 0.1% formaldehyde crosslink after washing; high values mean tight binding
For one assay, the target named is T1, FEV (Homo sapiens, UniProt Q99581 1-238).
T1 sequence: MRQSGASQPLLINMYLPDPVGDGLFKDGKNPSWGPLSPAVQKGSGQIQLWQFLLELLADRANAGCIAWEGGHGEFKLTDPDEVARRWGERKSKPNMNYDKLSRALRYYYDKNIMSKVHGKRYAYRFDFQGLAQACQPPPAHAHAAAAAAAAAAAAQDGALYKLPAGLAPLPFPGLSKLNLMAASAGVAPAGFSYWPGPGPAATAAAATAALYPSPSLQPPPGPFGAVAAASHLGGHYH
Particulars: protein: recombinant; tags: N-terminal GST; dsDNA, one strand shown. The method, boiled down:
(§1)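 Yeast served to express human transcription factors as GST fusions, which were then captured on glutathione beads and labelled with DNA barcodes. Pooled with a tag-only sample, they were incubated with 200 nmole of a 16-mer random double-stranded DNA library for 30 min at room temperature in Tris/NaCl/DTT/glycerol buffer, washed, crosslinked with 0.1% formaldehyde, ligated by proximity, amplified by PCR and sequenced. Dividing each hexamer's read frequency for a factor by its frequency for the tag-only sample gives the binding signal.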

A further assay concerns the target ETV5 (Homo sapiens, UniProt P41161 1-510). As to conditions: protein: recombinant; tags: N-terminal GST; dsDNA, one strand shown. The method, boiled down:
as §1

The target in another assay is HSF1 (Homo sapiens, UniProt Q00613 1-529). As to conditions: protein: recombinant; tags: N-terminal GST; chain copies: 3; dsDNA, one strand shown. An outline of the steps: as §1
In the next assay the target is T2, SPIC (Homo sapiens, UniProt Q8N5J4 1-248).
T2 sequence: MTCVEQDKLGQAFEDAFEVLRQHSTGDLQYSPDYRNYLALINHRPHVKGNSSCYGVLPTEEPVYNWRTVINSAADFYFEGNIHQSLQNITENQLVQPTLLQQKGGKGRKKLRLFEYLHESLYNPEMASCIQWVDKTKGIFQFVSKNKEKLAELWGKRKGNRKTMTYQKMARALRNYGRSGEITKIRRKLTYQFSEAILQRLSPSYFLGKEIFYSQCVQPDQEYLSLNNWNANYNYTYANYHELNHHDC
Particulars: protein: recombinant; tags: N-terminal GST; dsDNA, one strand shown. An outline of the steps:
as §1

Another assay deals with ELF4 (Homo sapiens, UniProt Q99607 1-663). As to conditions: protein: recombinant; tags: N-terminal GST; dsDNA, one strand shown. The method, boiled down:
as §1

For another assay, the target named is T3, ELK4 (Homo sapiens, UniProt P28324-2 1-405).
T3 sequence: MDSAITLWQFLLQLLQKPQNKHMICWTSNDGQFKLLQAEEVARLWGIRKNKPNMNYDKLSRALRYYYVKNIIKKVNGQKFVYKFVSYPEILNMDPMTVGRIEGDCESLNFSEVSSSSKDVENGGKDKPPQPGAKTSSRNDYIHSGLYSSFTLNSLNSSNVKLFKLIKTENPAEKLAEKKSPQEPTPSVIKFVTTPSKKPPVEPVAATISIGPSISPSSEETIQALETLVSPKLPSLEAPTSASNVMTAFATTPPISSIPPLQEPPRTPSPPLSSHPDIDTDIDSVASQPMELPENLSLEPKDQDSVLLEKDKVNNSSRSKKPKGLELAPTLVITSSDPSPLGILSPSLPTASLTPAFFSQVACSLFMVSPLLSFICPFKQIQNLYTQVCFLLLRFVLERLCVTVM
As to conditions: protein: recombinant; tags: N-terminal GST; dsDNA, one strand shown. An outline of the steps: as §1

A further assay deals with T4, ETV2 (Homo sapiens, UniProt O00321 1-342).
T4 sequence: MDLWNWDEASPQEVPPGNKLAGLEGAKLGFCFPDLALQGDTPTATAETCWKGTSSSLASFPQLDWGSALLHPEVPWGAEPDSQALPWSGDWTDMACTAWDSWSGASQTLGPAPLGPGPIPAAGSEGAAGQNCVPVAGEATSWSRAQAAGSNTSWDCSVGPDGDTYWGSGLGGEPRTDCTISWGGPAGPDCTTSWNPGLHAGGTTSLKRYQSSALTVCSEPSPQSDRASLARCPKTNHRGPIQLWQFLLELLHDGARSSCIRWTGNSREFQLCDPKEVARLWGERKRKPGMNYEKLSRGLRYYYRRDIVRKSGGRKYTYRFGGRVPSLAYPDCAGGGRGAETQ
As to conditions: protein: recombinant; tags: N-terminal GST; dsDNA, one strand shown. An outline of the steps:
as §1

Another assay concerns the target T5, ELF3 (Homo sapiens, UniProt P78545 1-371).
T5 sequence: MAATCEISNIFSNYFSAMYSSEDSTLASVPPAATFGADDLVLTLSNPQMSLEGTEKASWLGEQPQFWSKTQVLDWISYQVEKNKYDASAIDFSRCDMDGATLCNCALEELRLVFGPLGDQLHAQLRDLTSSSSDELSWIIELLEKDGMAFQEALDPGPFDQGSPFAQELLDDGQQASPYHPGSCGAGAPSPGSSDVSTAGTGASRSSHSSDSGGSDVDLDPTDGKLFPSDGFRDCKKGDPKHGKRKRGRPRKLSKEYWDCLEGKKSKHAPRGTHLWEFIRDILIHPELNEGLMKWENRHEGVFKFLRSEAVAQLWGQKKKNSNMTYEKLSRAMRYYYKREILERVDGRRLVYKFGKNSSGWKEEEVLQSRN
As to conditions: protein: recombinant; tags: N-terminal GST; dsDNA, one strand shown. An outline of the steps: as §1

In another assay the target is CRX (Homo sapiens, UniProt O43186 1-299). As to conditions: protein: recombinant; tags: N-terminal GST; dsDNA, one strand shown. The method, boiled down: as §1
A further assay deals with ETV1 (Homo sapiens, UniProt P50549 1-477). As to conditions: protein: recombinant; tags: N-terminal GST; dsDNA, one strand shown. The method, boiled down: as §1
For a further assay, the target named is T6, ERF (Homo sapiens, UniProt P50548 1-548).
T6 sequence: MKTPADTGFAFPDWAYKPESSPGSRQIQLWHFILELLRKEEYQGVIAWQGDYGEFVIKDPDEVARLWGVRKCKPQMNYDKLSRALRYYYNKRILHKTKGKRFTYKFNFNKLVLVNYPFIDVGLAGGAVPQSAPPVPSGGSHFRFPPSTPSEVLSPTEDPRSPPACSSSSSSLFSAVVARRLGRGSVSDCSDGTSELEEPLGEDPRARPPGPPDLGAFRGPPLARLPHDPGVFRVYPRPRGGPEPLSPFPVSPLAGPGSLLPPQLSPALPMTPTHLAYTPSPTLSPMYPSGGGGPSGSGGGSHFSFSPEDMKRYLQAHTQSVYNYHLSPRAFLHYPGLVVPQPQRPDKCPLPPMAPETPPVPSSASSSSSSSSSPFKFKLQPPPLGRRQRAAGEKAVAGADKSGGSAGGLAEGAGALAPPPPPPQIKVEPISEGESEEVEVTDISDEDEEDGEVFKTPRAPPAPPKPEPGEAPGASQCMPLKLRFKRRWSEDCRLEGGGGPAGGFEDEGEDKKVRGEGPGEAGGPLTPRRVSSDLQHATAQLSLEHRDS
As to conditions: protein: recombinant; tags: N-terminal GST; dsDNA, one strand shown. An outline of the steps: as §1

Another assay deals with T7, ETV3L (Homo sapiens, UniProt Q6ZN32 1-361).
T7 sequence: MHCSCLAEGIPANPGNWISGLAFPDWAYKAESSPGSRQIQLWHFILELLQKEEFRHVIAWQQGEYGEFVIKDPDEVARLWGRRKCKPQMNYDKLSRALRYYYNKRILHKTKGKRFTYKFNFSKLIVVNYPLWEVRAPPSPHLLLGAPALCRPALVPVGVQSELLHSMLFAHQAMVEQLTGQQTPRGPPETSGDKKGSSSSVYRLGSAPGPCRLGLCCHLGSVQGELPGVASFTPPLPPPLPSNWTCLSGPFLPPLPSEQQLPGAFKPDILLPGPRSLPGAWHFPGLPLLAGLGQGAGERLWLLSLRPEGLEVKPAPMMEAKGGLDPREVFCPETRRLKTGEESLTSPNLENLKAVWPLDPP
Particulars: protein: recombinant; tags: N-terminal GST; dsDNA, one strand shown. The method, boiled down:
as §1

In another assay the target is T8, ETS2 (Homo sapiens, UniProt P15036 1-469).
T8 sequence: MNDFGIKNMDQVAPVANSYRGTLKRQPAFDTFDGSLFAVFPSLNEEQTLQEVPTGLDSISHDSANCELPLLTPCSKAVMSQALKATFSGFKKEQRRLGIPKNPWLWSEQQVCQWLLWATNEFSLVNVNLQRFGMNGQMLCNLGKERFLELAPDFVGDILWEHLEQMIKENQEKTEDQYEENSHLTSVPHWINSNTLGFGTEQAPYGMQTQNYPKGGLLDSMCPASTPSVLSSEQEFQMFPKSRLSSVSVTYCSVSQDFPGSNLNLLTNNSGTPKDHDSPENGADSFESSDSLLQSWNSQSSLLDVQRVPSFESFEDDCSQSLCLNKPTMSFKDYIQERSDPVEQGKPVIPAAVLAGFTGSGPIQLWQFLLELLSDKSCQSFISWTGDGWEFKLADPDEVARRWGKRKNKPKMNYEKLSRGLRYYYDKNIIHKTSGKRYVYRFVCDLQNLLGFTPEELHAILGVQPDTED
As to conditions: protein: recombinant; tags: N-terminal GST; dsDNA, one strand shown. An outline of the steps:
as §1

For another assay, the target named is T9, SPDEF (Homo sapiens, UniProt O95238 1-335).
T9 sequence: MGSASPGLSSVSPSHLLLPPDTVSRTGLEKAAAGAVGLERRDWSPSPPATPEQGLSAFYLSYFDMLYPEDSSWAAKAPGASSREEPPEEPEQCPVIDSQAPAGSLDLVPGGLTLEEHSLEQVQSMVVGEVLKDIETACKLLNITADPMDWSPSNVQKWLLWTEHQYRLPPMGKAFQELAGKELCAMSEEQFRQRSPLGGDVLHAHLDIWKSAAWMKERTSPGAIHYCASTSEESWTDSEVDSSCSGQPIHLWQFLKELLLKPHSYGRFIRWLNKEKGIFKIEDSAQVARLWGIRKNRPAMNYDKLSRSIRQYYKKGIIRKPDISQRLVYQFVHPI
As to conditions: protein: recombinant; tags: N-terminal GST; dsDNA, one strand shown. The method, boiled down:
as §1

A further assay has as its target T10, ETV7 (Homo sapiens, UniProt Q9Y603 1-341).
T10 sequence: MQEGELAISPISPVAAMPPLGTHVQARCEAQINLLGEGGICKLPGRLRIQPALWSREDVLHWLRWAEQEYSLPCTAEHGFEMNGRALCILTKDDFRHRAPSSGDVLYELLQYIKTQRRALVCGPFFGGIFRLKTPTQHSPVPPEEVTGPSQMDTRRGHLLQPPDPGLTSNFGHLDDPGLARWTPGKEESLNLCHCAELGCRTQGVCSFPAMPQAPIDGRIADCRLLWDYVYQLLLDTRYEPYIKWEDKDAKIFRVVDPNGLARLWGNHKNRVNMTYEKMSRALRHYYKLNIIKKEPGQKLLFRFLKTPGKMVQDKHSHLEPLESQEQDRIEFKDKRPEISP
As to conditions: protein: recombinant; tags: N-terminal GST; dsDNA, one strand shown. The method, boiled down: as §1

The target in another assay is T11, ELF5 (Homo sapiens, UniProt Q9UKW6-2 1-255).
T11 sequence: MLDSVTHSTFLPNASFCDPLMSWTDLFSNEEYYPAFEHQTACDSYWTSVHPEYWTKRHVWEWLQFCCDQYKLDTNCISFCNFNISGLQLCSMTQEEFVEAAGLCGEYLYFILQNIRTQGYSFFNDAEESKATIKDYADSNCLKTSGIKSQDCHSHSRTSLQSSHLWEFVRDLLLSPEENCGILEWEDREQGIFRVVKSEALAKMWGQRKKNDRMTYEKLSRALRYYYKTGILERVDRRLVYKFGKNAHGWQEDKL
As to conditions: protein: recombinant; tags: N-terminal GST; dsDNA, one strand shown. An outline of the steps: as §1

The next assay concerns the target T12, ETV3 (Homo sapiens, UniProt P41162-2 1-143).
T12 sequence: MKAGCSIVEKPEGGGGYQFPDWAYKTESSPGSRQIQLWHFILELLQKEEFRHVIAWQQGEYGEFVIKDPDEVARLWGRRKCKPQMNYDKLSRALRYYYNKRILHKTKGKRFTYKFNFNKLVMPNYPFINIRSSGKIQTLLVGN
As to conditions: protein: recombinant; tags: N-terminal GST; dsDNA, one strand shown. An outline of the steps:
as §1

For a further assay, the target named is ETV6 (Homo sapiens, UniProt P41212 1-452). Particulars: protein: recombinant; tags: N-terminal GST; dsDNA, one strand shown. The method, boiled down: as §1
ETV6, sequence (P41212 whole entry): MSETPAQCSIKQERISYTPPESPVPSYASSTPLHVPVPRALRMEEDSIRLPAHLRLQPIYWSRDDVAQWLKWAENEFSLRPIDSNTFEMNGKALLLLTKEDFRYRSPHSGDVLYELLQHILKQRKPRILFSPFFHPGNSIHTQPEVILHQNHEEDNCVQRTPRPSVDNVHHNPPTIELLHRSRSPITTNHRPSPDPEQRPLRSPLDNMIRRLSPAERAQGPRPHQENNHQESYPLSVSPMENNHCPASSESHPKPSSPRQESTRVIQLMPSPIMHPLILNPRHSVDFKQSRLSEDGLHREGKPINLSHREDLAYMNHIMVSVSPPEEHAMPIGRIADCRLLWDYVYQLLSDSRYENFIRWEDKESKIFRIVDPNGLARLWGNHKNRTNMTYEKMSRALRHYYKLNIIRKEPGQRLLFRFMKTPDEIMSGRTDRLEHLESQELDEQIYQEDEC

HSF1, sequence (Q00613 whole entry): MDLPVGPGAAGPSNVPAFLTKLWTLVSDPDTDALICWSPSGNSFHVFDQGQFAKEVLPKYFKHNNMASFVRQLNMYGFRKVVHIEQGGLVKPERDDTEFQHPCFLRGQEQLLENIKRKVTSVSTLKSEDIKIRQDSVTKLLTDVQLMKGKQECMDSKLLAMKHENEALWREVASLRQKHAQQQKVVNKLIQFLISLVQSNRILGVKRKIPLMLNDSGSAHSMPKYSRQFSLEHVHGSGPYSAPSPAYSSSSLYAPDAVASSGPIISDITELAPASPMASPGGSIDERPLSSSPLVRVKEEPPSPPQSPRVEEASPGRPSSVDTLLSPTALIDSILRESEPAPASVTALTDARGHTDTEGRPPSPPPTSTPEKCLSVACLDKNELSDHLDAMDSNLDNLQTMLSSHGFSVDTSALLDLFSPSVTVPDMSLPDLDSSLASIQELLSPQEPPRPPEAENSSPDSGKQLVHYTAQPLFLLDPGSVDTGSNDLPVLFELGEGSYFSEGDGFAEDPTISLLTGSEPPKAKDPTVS
CRX, sequence (O43186 whole entry): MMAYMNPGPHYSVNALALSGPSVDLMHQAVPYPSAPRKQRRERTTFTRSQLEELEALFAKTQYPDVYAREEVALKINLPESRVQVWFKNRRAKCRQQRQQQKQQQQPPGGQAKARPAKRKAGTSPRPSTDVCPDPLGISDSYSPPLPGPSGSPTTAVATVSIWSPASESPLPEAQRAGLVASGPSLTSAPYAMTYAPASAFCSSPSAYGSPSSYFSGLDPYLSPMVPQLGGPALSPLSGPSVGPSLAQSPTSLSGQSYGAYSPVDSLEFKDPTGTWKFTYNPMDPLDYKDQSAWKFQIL
ELF4, sequence (Q99607 whole entry): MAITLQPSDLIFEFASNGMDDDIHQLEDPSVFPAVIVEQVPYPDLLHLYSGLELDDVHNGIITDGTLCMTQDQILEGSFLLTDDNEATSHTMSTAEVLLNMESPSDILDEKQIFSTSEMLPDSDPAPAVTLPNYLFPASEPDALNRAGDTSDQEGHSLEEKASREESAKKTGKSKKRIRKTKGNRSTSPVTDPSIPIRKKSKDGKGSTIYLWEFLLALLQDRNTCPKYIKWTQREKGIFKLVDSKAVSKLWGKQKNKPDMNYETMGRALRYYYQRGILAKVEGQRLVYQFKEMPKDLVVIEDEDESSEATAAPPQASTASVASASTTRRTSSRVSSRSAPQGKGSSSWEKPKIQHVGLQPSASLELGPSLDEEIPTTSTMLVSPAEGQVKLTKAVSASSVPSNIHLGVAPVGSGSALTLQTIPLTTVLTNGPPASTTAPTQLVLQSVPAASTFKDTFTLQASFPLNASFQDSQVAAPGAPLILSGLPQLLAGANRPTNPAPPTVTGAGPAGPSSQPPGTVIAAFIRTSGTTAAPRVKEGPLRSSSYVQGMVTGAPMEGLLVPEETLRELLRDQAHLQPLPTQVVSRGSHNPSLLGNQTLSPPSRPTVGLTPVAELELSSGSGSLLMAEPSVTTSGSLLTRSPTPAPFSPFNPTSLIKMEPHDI
ETV5, sequence (P41161 whole entry): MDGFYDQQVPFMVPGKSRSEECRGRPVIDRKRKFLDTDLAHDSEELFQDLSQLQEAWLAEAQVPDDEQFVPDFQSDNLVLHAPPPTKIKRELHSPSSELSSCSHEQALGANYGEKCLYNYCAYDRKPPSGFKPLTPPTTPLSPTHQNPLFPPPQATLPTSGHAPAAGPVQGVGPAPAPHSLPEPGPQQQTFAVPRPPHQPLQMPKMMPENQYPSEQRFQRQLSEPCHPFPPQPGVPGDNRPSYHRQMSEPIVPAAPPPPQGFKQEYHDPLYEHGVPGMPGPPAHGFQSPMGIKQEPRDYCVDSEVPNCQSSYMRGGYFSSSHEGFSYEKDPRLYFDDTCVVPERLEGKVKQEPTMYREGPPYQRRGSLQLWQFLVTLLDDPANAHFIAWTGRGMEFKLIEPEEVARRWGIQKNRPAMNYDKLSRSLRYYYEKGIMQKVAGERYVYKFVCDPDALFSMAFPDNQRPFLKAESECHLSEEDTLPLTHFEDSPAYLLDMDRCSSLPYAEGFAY
ETV1, sequence (P50549 whole entry): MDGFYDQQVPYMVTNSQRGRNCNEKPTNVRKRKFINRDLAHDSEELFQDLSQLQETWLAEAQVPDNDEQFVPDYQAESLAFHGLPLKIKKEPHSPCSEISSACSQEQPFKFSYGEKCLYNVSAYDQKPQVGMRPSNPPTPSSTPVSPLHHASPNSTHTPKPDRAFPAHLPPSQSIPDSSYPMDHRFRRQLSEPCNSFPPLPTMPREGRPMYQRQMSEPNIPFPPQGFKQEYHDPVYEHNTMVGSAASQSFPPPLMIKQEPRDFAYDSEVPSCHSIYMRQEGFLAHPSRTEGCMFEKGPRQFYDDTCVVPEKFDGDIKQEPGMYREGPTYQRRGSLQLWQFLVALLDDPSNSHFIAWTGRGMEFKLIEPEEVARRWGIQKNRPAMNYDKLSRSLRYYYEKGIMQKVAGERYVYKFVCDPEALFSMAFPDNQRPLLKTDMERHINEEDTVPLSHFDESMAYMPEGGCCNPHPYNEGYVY

For the sequence TCCTAT, the binding signal with FEV was 1.41 fold enrichment (6-mer frequency, TF over GST control); in the assay with ETV5 it was 1.47 fold enrichment (6-mer frequency, TF over GST control); with HSF1, 1.41 fold enrichment (6-mer frequency, TF over GST control); with SPIC, 1.68 fold enrichment (6-mer frequency, TF over GST control); in the assay with ELF4, 1.46 fold enrichment (6-mer frequency, TF over GST control); in the assay with ELK4 it was 1.49 fold enrichment (6-mer frequency, TF over GST control). In addition, the binding signal in the assay with ETV2 is 1.56 fold enrichment (6-mer frequency, TF over GST control); with ELF3 it was 1.74 fold enrichment (6-mer frequency, TF over GST control); with CRX it was 1.68 fold enrichment (6-mer frequency, TF over GST control); with ETV1, 1.57 fold enrichment (6-mer frequency, TF over GST control); with ERF, 1.56 fold enrichment (6-mer frequency, TF over GST control); with ETV3L, 1.5 fold enrichment (6-mer frequency, TF over GST control). The binding signal with ETS2 was 1.65 fold enrichment (6-mer frequency, TF over GST control); in the assay with SPDEF, 1.72 fold enrichment (6-mer frequency, TF over GST control); in the assay with ETV7, 1.53 fold enrichment (6-mer frequency, TF over GST control); in the assay with ELF5, 1.56 fold enrichment (6-mer frequency, TF over GST control); with ETV3, 1.64 fold enrichment (6-mer frequency, TF over GST control); in the assay with ETV6 it was 1.66 fold enrichment (6-mer frequency, TF over GST control).
